The list is not random: actives were taken first. Their share in the collection is about 19%.
TDP1 cell noCPT = qHTS for Inhibitors of human tyrosyl-DNA phosphodiesterase 1 (TDP1): qHTS in cells in absence of CPT; DT40 Tdp1-/- hTDP1 cells, no CPT, ATP luminescence, 48 h; Potency, µM (highest dose often 46.2 µM), actives largely listed as inhibitors; 420,000 tested, 15% active; AID 686978, 2013; further: nearly all actives have a fitted effect of over 55% in size
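Compound effects on proliferation are scored in DT40 Tdp1-/-;hTDP1 cells in the absence of CPT. ATP levels (CellTiter-Glo luminescence) are recorded after a ≥48 hr, 37 °C incubation.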
HT1080-NT tox = qHTS for induction of synthetic lethality in tumor cells producing 2HG: qHTS for the HT-1080-NT fibrosarcoma cell line. HT-1080-NT fibrosarcoma viability, CellTiter-Glo ATP luminescence, 48 h. Potency, µM (doses to about 46.1 µM), actives largely listed as cytotoxic. 360,000 tested, 1.6% active;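 further: NT is the 2HG producing partner of a matched IDH1 knockdown line; nearly all actives have a fitted effect of over 55% in size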
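HT-1080-NT fibrosarcoma cells (2HG-overproducing), 750 cells/well in RPMI with 5% FBS, dosed after 2 h and incubated 48 h at 37C. CellTiter-Glo luminescence normalized to DMSO and no-cell wells; concentration-response curves fitted and classed.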
IL1B secr inh = qHTS for Inhibitors of Inflammasome Signaling: IL-1-beta AlphaLISA Primary Screen | activity change, % at 57.5 µM | 360,000 tested, 4.7% active | AID 743279, 2014 | THP-1 LPS/ATP IL-1B secretion, AlphaLISA, 16 h; stronger effect = lower value; in the data active means activity change below about -50%; inconclusive means mostly about -30% to -49%
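Secreted IL-1B measured by AlphaLISA bead assay after 16 h compound exposure of THP-1 cells; compounds (final up to 57.5 uM) added 1 h before LPS (250 ng/mL) and ATP (1.25 mM) stimulation; lower signal means less secretion.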
ELG1 repair inh = qHTS screen for small molecules that inhibit ELG1-dependent DNA repair in human embryonic kidney (HEK293T) cells expressing luciferase-tagged ELG1 | HEK293T ELG1-luciferase reporter, luminescence, 16 h; DNA damage induced by 5-fluorouridine | 330,000 tested, 2.3% active | Potency, µM (series often up to 46.1 µM), hits mostly inhibitors | AID 504467, 2011; further: nearly all actives have a fitted effect of over 55% in size
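In this reporter screen, reduction of luminescence relative to DMSO vehicle indicated activity. Compounds and 5-fluorouridine were added together to 2,000 cells per well, incubated for 16 hr at 37 °C, then developed with ONE-Glo.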
HT1080 IDH1KD tx = qHTS for induction of synthetic lethality in tumor cells producing 2HG: qHTS for the HT-1080-IDH1KD cell line | 360,000 tested, 2% active | Potency, µM (titrated, usually from 46.1 µM), actives largely listed as cytotoxic | HT-1080 IDH1 knockdown viability, ATP luminescence, 48 h
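IDH1KD HT-1080 cells, 750/well, RPMI + 5% FBS; compound pinned after 2 h settling; 48 h, 37 °C; CellTiter-Glo luminescence; % activity normalised to DMSO and no-cell wells; curves fitted, classed by r2 and efficacy.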
DT40 TDP1 CPT = qHTS for Inhibitors of human tyrosyl-DNA phosphodiesterase 1 (TDP1): qHTS in cells in presence of CPT | 420,000 tested, 12% active | Potency, µM (titrated, usually from 46.2 µM), most hits filed as inhibitors | chicken DT40 Tdp1-/-;hTDP1 cells + 20 nM CPT, ATP luminescence, 48 h; further: nearly all actives have a fitted effect of over 55% in size
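Cell growth measured by CellTiter-Glo luminescence after a minimum 48 h, 37 C compound exposure with 20 nM CPT in Tdp1-knockout DT40 cells stably expressing hTDP1, seeded 400/well; qHTS titration format.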
A number is an active result. Unless noted, the call rests on the fitted dose curve; in most records, active means well fitted curve in the direction sought with a large enough effect; inconclusive means small, poorly fitted or top-dose-only effect, or another doubt; inactive means no such curve, though single readings can be large; an effect the other way counts as inactive or inconclusive.

COc1ccc(C(=O)COc2ccc(C)cc2NC(C)=O)cc1 was read as TDP1 cell noCPT 21µM, HT1080-NT tox inactive, IL1B secr inh inactive, ELG1 repair inh inconclusive, HT1080 IDH1KD tx inactive and DT40 TDP1 CPT inconclusive.
Screening C=CC[C@H](CC(=O)N(CCO)Cc1ccccc1)C(=O)N[C@H](COC(=O)[C@@H](CC=C)CC(=O)OC(C)(C)C)Cc1ccccc1 returned TDP1 cell noCPT 13µM, HT1080-NT tox inconclusive, IL1B secr inh -80, ELG1 repair inh inconclusive, HT1080 IDH1KD tx inconclusive and DT40 TDP1 CPT 15µM.
`Cc1ccc(S(=O)(=O)NCCNC(=O)c2ccc(C)nc2)cc1` gave TDP1 cell noCPT inactive, HT1080-NT tox inactive, IL1B secr inh inactive, ELG1 repair inh inactive, HT1080 IDH1KD tx inactive and DT40 TDP1 CPT inactive.
Screening C[C@@H]1CN([C@@H](C)CO)S(=O)(=O)c2ccc(Br)cc2O[C@H]1CN(C)Cc1ccccc1F returned TDP1 cell noCPT 10µM, HT1080-NT tox inconclusive, IL1B secr inh inactive, HT1080 IDH1KD tx inconclusive and DT40 TDP1 CPT 15µM.
Screening CCOc1ncccc1C(=O)Nc1cccc(-c2nc3cccnc3s2)c1 returned TDP1 cell noCPT 13µM, HT1080-NT tox inactive, IL1B secr inh inactive, ELG1 repair inh inactive, HT1080 IDH1KD tx inactive and DT40 TDP1 CPT inconclusive.
`c1cnn2c(-c3ccc4c(c3)CCO4)cnc2c1` gave TDP1 cell noCPT 9.2µM, HT1080-NT tox inactive, IL1B secr inh inactive, HT1080 IDH1KD tx inactive and DT40 TDP1 CPT 10µM.
Screening CCc1ccc(Oc2c(C(F)(F)F)oc3c(CN4CCN(C)CC4)c(O)ccc3c2=O)cc1 returned TDP1 cell noCPT 26µM and DT40 TDP1 CPT inconclusive.
Screening Cc1nn(C)cc1C(C(=O)NC1CCCCC1)N(C(=O)Cc1cccs1)c1ccc(Cl)cc1 (stereo not drawn) returned TDP1 cell noCPT 6.5µM, HT1080-NT tox inactive, IL1B secr inh inactive, ELG1 repair inh inactive, HT1080 IDH1KD tx inactive and DT40 TDP1 CPT 2.9µM.
Screening CCOC(=O)N1CCc2c(sc3c2c(=O)n(Cc2ccccc2)c(=O)n3CC(=O)Nc2ccc(C)cc2C)C1 returned TDP1 cell noCPT inactive and DT40 TDP1 CPT inactive.
Screening COc1ccc(N(CC(=O)NCC2CCCO2)C(=O)CCC(=O)Nc2cc(C)on2)cc1OC (stereo not drawn) returned TDP1 cell noCPT inactive, HT1080-NT tox inactive, IL1B secr inh inactive, ELG1 repair inh inactive, HT1080 IDH1KD tx inactive and DT40 TDP1 CPT inactive.
For CC(=O)ON1C(C)(C)CC(OC(=O)c2ccccc2)CC1(C)C the results were TDP1 cell noCPT inactive, HT1080-NT tox inactive, IL1B secr inh inactive, ELG1 repair inh inactive, HT1080 IDH1KD tx inactive and DT40 TDP1 CPT 20.6µM.
Screening O=C(COC(=O)c1ccc(O)cc1O)Nc1ncc(Cl)cc1Cl returned TDP1 cell noCPT inactive, HT1080-NT tox inactive, IL1B secr inh inactive, ELG1 repair inh inactive, HT1080 IDH1KD tx inactive and DT40 TDP1 CPT inactive.
Screening CC(C)CC(c1nnnn1Cc1ccco1)N1CCN(c2cccc(Cl)c2)CC1 (stereo not drawn) returned TDP1 cell noCPT 16.4µM, HT1080-NT tox inactive, IL1B secr inh inactive, ELG1 repair inh inconclusive, HT1080 IDH1KD tx inactive and DT40 TDP1 CPT inconclusive.
`COc1ccc(NC(=O)COc2ccccc2)cc1NC(=O)c1ccco1` gave TDP1 cell noCPT inconclusive, HT1080-NT tox inactive, IL1B secr inh inactive, ELG1 repair inh inconclusive, HT1080 IDH1KD tx inactive and DT40 TDP1 CPT inconclusive.
COc1ccc(NC(=O)C2(C)Cc3c(-c4ccc(NC(C)=O)cc4)ccnc3O2)cc1 (stereo not drawn) was read as TDP1 cell noCPT inconclusive, HT1080-NT tox inactive, IL1B secr inh inconclusive, HT1080 IDH1KD tx inactive and DT40 TDP1 CPT inconclusive.
For O=C(NCCc1ccc(Cl)cc1)C(=O)NCC(c1ccco1)S(=O)(=O)c1ccc(Cl)cc1 (stereo not drawn) the results were TDP1 cell noCPT 13µM and DT40 TDP1 CPT 16.4µM.
Cc1cc(NC(=O)C(C)C)cc(-c2nc3ncccc3o2)c1O was read as TDP1 cell noCPT 13µM and DT40 TDP1 CPT inconclusive.
Cc1cc(=O)n2c3ccccc3n(C)c2n1 was read as TDP1 cell noCPT inactive, HT1080-NT tox inactive, IL1B secr inh inactive, ELG1 repair inh inactive, HT1080 IDH1KD tx inactive and DT40 TDP1 CPT inactive.
Screening CC(C)c1ccc(NC2CCCN(C(=O)CCN3CCOCC3)C2)cc1 (stereo not drawn) returned TDP1 cell noCPT inactive, HT1080-NT tox inactive, IL1B secr inh inactive, ELG1 repair inh inactive, HT1080 IDH1KD tx inactive and DT40 TDP1 CPT inactive.
`CC(=O)C[C@H]1c2cc(F)cc(F)c2S(=O)(=O)N1C1CCN(Cc2ccccc2)CC1` gave TDP1 cell noCPT 3.98µM and DT40 TDP1 CPT 5.62µM.
Screening CC(C)NC(=O)N1CC2(CCN(C(=O)c3cc(C(F)(F)F)cc(C(F)(F)F)c3)CC2)C1 returned TDP1 cell noCPT inactive and DT40 TDP1 CPT inactive.
For Cn1c(SCc2ccccc2Cl)nc2c([nH]c3ccccc32)c1=O the results were TDP1 cell noCPT inactive and DT40 TDP1 CPT inactive.
Screening COc1ccc(Cc2c(-c3ccco3)nc3ccc(Br)cn23)c(C)c1 returned TDP1 cell noCPT inconclusive, HT1080-NT tox inconclusive, IL1B secr inh inactive, HT1080 IDH1KD tx 20.6µM and DT40 TDP1 CPT 20.6µM.
For CCOC(=O)C(NCCCCl)c1ccccc1 (stereo not drawn) the results were TDP1 cell noCPT inactive, HT1080-NT tox inactive, IL1B secr inh inactive, ELG1 repair inh inactive, HT1080 IDH1KD tx inactive and DT40 TDP1 CPT inactive.
O=C1C2C3C=CC(C3=C(c3ccccc3)c3ccccc3)C2C(=O)N1Cc1ccccc1 (stereo not drawn) was read as TDP1 cell noCPT 18µM, HT1080-NT tox inactive, IL1B secr inh inactive, ELG1 repair inh inactive, HT1080 IDH1KD tx inconclusive and DT40 TDP1 CPT inconclusive.
For NC(=O)c1ncn([C@@H]2O[C@H](CNCc3cc(Cl)ccc3OCc3ccc(Cl)cc3)[C@@H](O)[C@H]2O)n1 the results were TDP1 cell noCPT inactive, HT1080-NT tox inactive, IL1B secr inh inactive, HT1080 IDH1KD tx inactive and DT40 TDP1 CPT inactive.

Bioassay records: PubChem, National Center for Advancing Translational Sciences (NCATS)
